# Laboratory results as given in the supplement of paper PMC7366291.
# Structures can show the parent of a compound that is named as a salt. ± gives the standard deviation of the averaged measurements.
# Tested on: Danio rerio Tg(wt1b:EGFP) embryo, pronephros
# Experiment: pronephric angle neck segment to proximal convoluted tubule (mean of left and right), fold change vs DMSO control; higher = larger pronephric angle
# Details: 25 µM; exposure: 24-48 hpf
# How it was run: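 Dechorionated Tg(wt1b:EGFP) zebrafish embryos were treated with 25 μM compound in 0.5% DMSO, in HEPES-buffered E3 with 0.003% PTU, from 24 to 48 hpf at 28.5°C. On maximum projections of dorsal pronephros images, 16 hand-placed reference points in Fiji gave distances and angles, and values more than 2 SD from the feature mean were left out. Results are fold changes over the mean of same-day DMSO-treated embryos.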
row,Structure (SMILES),pronephric angle neck segment
1,CN1CCN(C2=Nc3ccccc3Oc3ccc(Cl)cc32)CC1 [Loxapine succinate],1.06 ± 0.013
2,CO/N=C(\C(=O)N[C@@H]1C(=O)N2C(C(=O)O)=C(COC(N)=O)CS[C@H]12)c1ccco1 [Cefuroxime sodium salt],0.985 ± 0.025
3,CC(C)/N=c1\cc2n(-c3ccc(Cl)cc3)c3ccccc3nc-2cc1Nc1ccc(Cl)cc1 [Clofazimine],0.961 ± 0.0097
4,CCC1=C(C)CN(C(=O)NCCc2ccc(S(=O)(=O)NC(=O)N[C@H]3CC[C@H](C)CC3)cc2)C1=O [Glimepiride],1 ± 0.03
5,N=C(N)NC(=O)Cc1c(Cl)cccc1Cl [Guanfacine hydrochloride],0.978 ± 0.025
6,CC[N+](CC)(CC)CCC(O)(c1ccccc1)C1CCCCC1 (centres undefined) [Tridihexethyl chloride],1.04 ± 0.026
7,CC[N+](CC)(CC(=O)Nc1c(C)cccc1C)Cc1ccccc1 [Denatonium benzoate],0.99113 ± 0.00026
8,CCCCCCC[N+](CC)(CC)CCCCc1ccc(Cl)cc1 [Clofilium tosylate],0.9834 ± 0.0086
9,CN[C@H](CC(C)C)C(=O)N[C@H]1C(=O)N[C@@H](CC(N)=O)C(=O)N[C@H]2C(=O)N[C@H]3C(=O)N[C@H](C(=O)N[C@H](C(=O)O)c4cc(O)cc(O)c4-c4cc3ccc4O)[C@H](O)c3ccc(c(Cl)c3)Oc3cc2cc(c3O[C@@H]2O[C@H](CO)[C@@H](O)[C@H](O)[C@H]2O[C@H]2C[C@](C)(N)[C@H](O)[C@H](C)O2)Oc2ccc(cc2Cl)[C@H]1O [Vancomycin hydrochloride],1.06 ± 0.077
10,C[C@H]1C[C@H]2[C@@H]3CCC4=CC(=O)C=C[C@]4(C)[C@@]3(F)[C@@H](O)C[C@]2(C)[C@@]1(O)C(=O)CO [Betamethasone],1.04 ± 0.053
11,CN1CCN(CC(=O)N2c3ccccc3C(=O)Nc3cccnc32)CC1 [Pirenzepine dihydrochloride],1.03 ± 0.059
12,C[C@@H]1NC(=O)NC1=O [Methylhydantoin-5-(L)],0.995 ± 0.031
13,COc1cc(C)nc(-n2nc(C)cc2OC)n1 [Epirizole],1.03 ± 0.027
14,CCOCCn1c(N2CCCN(C)CC2)nc2ccccc21 [Emedastine],0.9917 ± 0.0031
